# Test results taken from PubChem BioAssay (NCATS).
# Several values for one entry are separate records, joined by “and”; a condition that tells them apart may be missing. Equal entries are not always repeated. Records with an inconclusive call do not appear. A call without a number means that no potency is given here. Activity calls are given as the source filed them. Unless noted, calls follow the shape of the dose curve; as a rule, active = well fitted curve in the direction sought with a large enough effect; inconclusive = small, poorly fitted or top-dose-only effect, or another doubt; inactive = no such curve, though single readings can be large; an effect the other way counts as inactive or inconclusive.
# Assays:
# [1] = target: Alpha-galactosidase A (Homo sapiens) (UniProt P06280); assay: Counterscreen for Glucocerebrosidase Inhibitors: qHTS Assay for Human alpha-Galactosidase at pH 4.5 (AID 992)
# Sequence of Alpha-galactosidase A (Homo sapiens) (P06280 whole entry, looked up): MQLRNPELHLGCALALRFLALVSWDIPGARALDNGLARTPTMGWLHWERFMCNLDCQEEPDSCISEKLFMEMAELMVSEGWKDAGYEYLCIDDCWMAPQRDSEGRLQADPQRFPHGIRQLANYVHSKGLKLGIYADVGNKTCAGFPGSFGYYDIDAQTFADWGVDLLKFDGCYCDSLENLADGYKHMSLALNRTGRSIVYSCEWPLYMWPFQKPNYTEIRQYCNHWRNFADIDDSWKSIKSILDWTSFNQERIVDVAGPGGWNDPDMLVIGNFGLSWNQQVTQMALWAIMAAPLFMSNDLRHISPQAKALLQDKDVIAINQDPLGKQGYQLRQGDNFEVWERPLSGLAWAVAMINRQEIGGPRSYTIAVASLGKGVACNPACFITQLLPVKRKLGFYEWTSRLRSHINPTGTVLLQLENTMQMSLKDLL
# In short: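 Read-out is 4-methylumbelliferone fluorescence (365 nm excitation, 440 nm emission) after a pH 10 NaOH/glycine stop. Reactions held 2 nM enzyme and 80 uM substrate at pH 4.5 for 20 min at room temperature.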
# [2] = target: alpha-glucosidase (Oryza sativa, rice) (UniProt Q653V4); assay: Counterscreen for Glucocerebrosidase Inhibitors: qHTS Assay for Rice alpha-Glucosidase at pH 5.0 (AID 997)
# In short: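 Rice alpha-glucosidase (4 nM final) with 400 uM 4-methylumbelliferyl-alpha-D-glucopyranoside in citrate buffer pH 5.0, 20 min at room temperature, stopped at pH 10; fluorescence 365/440 nm, compounds 0.7 nM–77 uM, AC50 from Hill fits.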
# [3] = Validation of Assay for Modulators of Lamin A Splicing (AID 1459; active = well fitted curve in the direction sought with a large enough effect in the signal ratio; the % refers to the signal ratio;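 also: cells exposed to compound for two days before reading; ratio rise marks activators and ratio drop marks inhibitors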)
# In short: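 Dual-reporter HeLa S3 line (lamin A-EGFP minigene, DsRed2) treated with compounds 48 hrs, 0.5% DMSO final. Endpoint: EGFP/DsRed2 total intensity ratio from laser-scanning microplate cytometry.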
# [4] = qHTS Assay for Lipid Storage Modulators (AID 1519; calls by dose curve); conditions: Drosophila S3 cells, BODIPY lipid droplet/cell ratio, laser cytometry, cells loaded with oleic acid; for activity change, negative = inhibition: at 57.5 µM (top of the series)
# In short: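 Cells seeded at 5,000 per well were treated with compounds over a concentration series and loaded with oleic acid (400 uM, as added). Lipid droplet fluorescence (488 nm excitation, 500-530 nm channel) was read by laser-scanning cytometry and normalized to 20 uM Triacsin C.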
# [5] = Cell Viability - LYMP2-018 (AID 985);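 also: compound exposure lasted 24 hr at 37 °C; nearly all actives have a fitted effect of over 50% in size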; also: potency is read from the fitted curve at half-maximal effect
# In short: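 Human lymphoblastoid LYMP2-018 cells, 2500/well, settled 5 hr at 37 C then exposed to compound 24 hr at 37 C; intracellular ATP measured by CellTiter-Glo luminescence. AC50 from Hill-equation concentration-response fits.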
# [6] = Cell Viability - LYMP2-022 (AID 987); also: nearly all actives have a fitted effect of over 55% in size; also: potency is read from the fitted curve at half-maximal effect
# In short: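 LYMP2-022 lymphoblastoid cells (2500/well, complete medium) were treated with compounds for 24 hours at 37 C; intracellular ATP was then read by CellTiter-Glo luminescence after 30 min at room temperature. AC50 values were derived from Hill-equation fits.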
# [7] = Cell Viability - LYMP2-026 (AID 989); also: nearly all actives have a fitted effect of over 50% in size; also: potency is read from the fitted curve at half-maximal effect
# In short: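 Human lymphoblastoid LYMP2-026 cells, 2500/well, exposed to compound 24 h at 37 C in complete medium. Viability as intracellular ATP by CellTiter-Glo luminescence; AC50 from Hill fits of qHTS concentration-response.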
# [8] = Cell Viability - LYMP1-002 - Assay at 40 hr (AID 994); also: nearly all actives have a fitted effect of over 60% in size; also: potency is read from the fitted curve at half-maximal effect
# In short: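 LYMP1-002 human lymphoblastoid cells (2500/well, complete medium) were treated with compounds for 40 hr at 37 C. Intracellular ATP was measured by CellTiter-Glo luminescence, and AC50 values came from Hill-equation fits of concentration-response data; tetraoctylammonium bromide was the positive control.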
# [9] = Cell Viability - LYMP2-020 (AID 986); also: nearly all actives have a fitted effect of over 55% in size; also: potency is read from the fitted curve at half-maximal effect
# In short: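 Human lymphoblastoid LYMP2-020 cells (2500/well) preincubated 5 h at 37 C, then treated 24 h at 37 C. Viability measured as intracellular ATP by CellTiter-Glo luminescence after 30 min at room temperature; AC50 from Hill fits.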
# [10] = Cell Viability - LYMP1-002 - Assay at 24 hr (AID 993); also: potency is read from the fitted curve at half-maximal effect
# In short: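 Human lymphoblastoid LYMP1-002 cells (2500/well) treated 24 h at 37 °C; viability as intracellular ATP by CellTiter-Glo luminescence. Tetraoctylammonium bromide as positive control; AC50 from Hill-equation fits of qHTS concentration-response.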
# [11] = measured here: cell count channel max response
# [12] = measured here: lipid channel max response
smiles,measurement,setting,value
CN1CCc2cc(NC(=O)Nc3cccnc3)ccc21,outcome,[1],inactive
same,outcome,[2],inactive
same,outcome,[3],inactive
same,"activity change, negative = inhibition",[4],0.252% (inactive)
same,max response,[4]; [11],32.8%
same,max response,[4]; [12],37.5%
O=C(O)[C@@H]1C[C@@H](C(=O)O)N1,outcome,[1],inactive
same,outcome,[2],inactive
same,outcome,[3],inactive
same,"activity change, negative = inhibition",[4],-10.7% (inactive) and 0.262% (inactive)
same,max response,[4]; [11],-15.8% and -6.72%
same,max response,[4]; [12],-25% and -8.29%
O=c1[nH]c2cc(C(F)(F)F)ccc2n1-c1cc(C(F)(F)F)ccc1O,outcome,[1],inactive
same,outcome,[2],inactive
same,outcome,[3],inactive
same,"activity change, negative = inhibition",[4],-0.787% (inactive)
same,max response,[4]; [11],34.5%
same,max response,[4]; [12],34%
c1ccc(-c2ccccn2)nc1,outcome,[1],inactive
same,outcome,[2],inactive
same,outcome,[3],inactive
Nc1ccc(O)c(C(=O)O)c1,Potency,[5],inactive
same,Potency,[6],inactive
same,Potency,[7],inactive
same,Potency,[8],inactive
S=c1[nH]c2ccccc2s1,Potency,[5],inactive
same,Potency,[6],inactive
same,Potency,[7],inactive
same,Potency,[8],inactive
CN=c1nc(-c2ccccc2)n(-c2ccccc2)s1,outcome,[1],inactive
same,outcome,[2],inactive
Nc1ccc([N+](=O)[O-])cc1O,Potency,[5],inactive
same,Potency,[9],inactive
same,Potency,[6],inactive
same,Potency,[7],inactive
same,Potency,[10],inactive
same,Potency,[8],inactive
O=C(O)c1cc(O)c(O)c(O)c1,Potency,[5],inactive
same,Potency,[9],inactive
same,Potency,[6],inactive
same,Potency,[7],inactive
same,Potency,[10],inactive
same,Potency,[8],inactive
C=C[C@H]1CN2CC[C@@H]1C[C@@H]2[C@@H](O)c1ccnc2ccc(OC)cc12,outcome,[1],inactive
same,outcome,[2],inactive
CN(C)c1ccc(N=NS(=O)(=O)O)cc1,Potency,[5],inactive
same,Potency,[9],inactive
same,Potency,[6],inactive
same,Potency,[7],inactive
same,Potency,[10],inactive
same,Potency,[8],inactive
Brc1c(Br)c(Br)c2n[nH]nc2c1Br,outcome,[1],inactive
same,outcome,[2],inactive
Nc1nc2ccc([N+](=O)[O-])cc2s1,Potency,[5],inactive
same,Potency,[9],inactive
same,Potency,[6],inactive
same,Potency,[7],inactive
same,Potency,[10],inactive
same,Potency,[8],inactive
O=Nc1ccc2oc(=O)ccc2c1,outcome,[1],inactive
same,outcome,[2],inactive
CCCOC(=O)c1ccc(O)cc1,Potency,[5],inactive
same,Potency,[9],inactive
same,Potency,[6],inactive
same,Potency,[7],inactive
same,Potency,[10],inactive
same,Potency,[8],inactive
C#C[C@]1(O)CC[C@H]2[C@@H]3CCc4cc(O)ccc4[C@H]3CC[C@@]21C,Potency,[5],inactive
same,Potency,[9],inactive
same,Potency,[6],inactive
same,Potency,[7],inactive
same,Potency,[10],inactive
N[C@@H](CC(=O)O)C(=O)O,outcome,[1],inactive
same,outcome,[2],inactive
same,"activity change, negative = inhibition",[4],4.62% (inactive) and -0.577% (inactive)
same,max response,[4]; [11],-7.93% and 52.8%
same,max response,[4]; [12],-3.65% and 51.4%
CN1[C@@H]2CC[C@H]1CC(OC(c1ccccc1)c1ccccc1)C2 (stereo partly drawn),outcome,[1],inactive
same,outcome,[2],inactive
CN(C)c1nc2c(Br)c(Br)c(Br)c(Br)c2[nH]1,outcome,[1],inactive
same,outcome,[2],inactive
COc1ccccc1CNCCCCCCNCCCCCCCCNCCCCCCNCc1ccccc1OC,outcome,[1],inactive
same,outcome,[2],inactive
c1ccc2sc(SSc3nc4ccccc4s3)nc2c1,Potency,[5],inactive
same,Potency,[9],inactive
same,Potency,[6],inactive
same,Potency,[7],inactive
same,Potency,[10],inactive
same,Potency,[8],inactive
C[N+]1(C)CCC(OC(=O)C(c2ccccc2)c2ccccc2)CC1,outcome,[1],inactive
same,outcome,[2],inactive
CC(C)Cc1ccc([C@H](C)C(=O)O)cc1,outcome,[1],inactive
same,outcome,[2],inactive
COc1cc(/C=C/C(=O)CC(=O)/C=C/c2ccc(O)c(OC)c2)ccc1O,Potency,[5],39.8 µM (active)
same,Potency,[9],31.6 µM (active)
same,Potency,[6],25.1 µM (active)
same,Potency,[7],31.6 µM (active)
same,Potency,[10],39.8 µM (active)
same,Potency,[8],39.8 µM (active)
CC(C)(C=O)Cc1cc(C(C)(C)C)c(O)c(C(C)(C)C)c1,outcome,[1],inactive
same,outcome,[2],inactive
O=C(O)/C=C\C(=O)O,Potency,[5],inactive
same,Potency,[9],inactive
same,Potency,[6],inactive
same,Potency,[7],inactive
same,Potency,[10],inactive
same,Potency,[8],inactive
CCCCCCCCCCCCCCCCCC(=O)O,Potency,[5],inactive
same,Potency,[9],inactive
same,Potency,[6],inactive
same,Potency,[7],inactive
same,Potency,[10],inactive
same,Potency,[8],inactive
O=C1C(SCCO)=C(SCCO)C(=O)c2ccccc21,outcome,[1],inactive
same,outcome,[2],inactive
N=C1N=C(N)c2cc3ccccc3cc21,Potency,[5],39.8 µM (active)
same,Potency,[9],39.8 µM (active)
same,Potency,[6],39.8 µM (active)
same,Potency,[7],39.8 µM (active)
same,Potency,[10],39.8 µM (active)
same,Potency,[8],39.8 µM (active)
N#C/C(=C\c1c[nH]c2ccccc12)C(=O)c1ccc(O)c(O)c1,outcome,[1],inactive
same,outcome,[2],inactive
Nc1ccc(O)c([N+](=O)[O-])c1,Potency,[5],inactive
same,Potency,[9],inactive
same,Potency,[6],inactive
same,Potency,[7],inactive
same,Potency,[10],inactive
same,Potency,[8],inactive
CN(C)c1ccc(C(=C2C=CC(=[N+](C)C)C=C2)c2ccccc2)cc1,Potency,[5],0.199 µM (active)
same,Potency,[9],0.316 µM (active)
same,Potency,[6],0.126 µM (active)
same,Potency,[7],0.316 µM (active)
same,Potency,[10],0.794 µM (active)
same,Potency,[8],1 µM (active)
NC[C@@H]1O[C@H](C23CC4CC(CC(C4)C2)C3)Cc2c1ccc(O)c2O,outcome,[1],inactive
same,outcome,[2],inactive
NCCO,Potency,[5],inactive
same,Potency,[9],inactive
same,Potency,[6],inactive
same,Potency,[7],inactive
same,Potency,[10],inactive
same,Potency,[8],inactive
COc1cc(CNC(=O)CCCC/C=C/C(C)C)ccc1O,Potency,[9],inactive
same,Potency,[6],inactive
same,Potency,[7],inactive
same,Potency,[10],inactive
same,Potency,[8],inactive
Cc1ccc(O)c(N=Nc2ccccc2)n1,outcome,[1],inactive
same,outcome,[2],inactive
Oc1cc2c(cc1O)CN(C(=S)NCCc1ccc(Cl)cc1)CCC2,outcome,[1],inactive
same,outcome,[2],inactive
CC1(C)S[C@@H]2[C@H](NC(=O)[C@H](N)c3ccccc3)C(=O)N2[C@H]1C(=O)O,Potency,[5],inactive
same,Potency,[9],inactive
same,Potency,[6],inactive
same,Potency,[7],inactive
same,Potency,[10],inactive
same,Potency,[8],inactive
